# Screening data: PubChem BioAssay, National Center for Advancing Translational Sciences (NCATS)
# Mito fusion yeast: qHTS Assay for Small Molecule Inhibitors of Mitochondrial Division or Activators of Mitochondrial Fusion; S. cerevisiae fusion-defective mutant growth rescue, CellTiterGlo 48 h; Potency, µM (doses to about 46.1 µM), without a hit: at the top dose growth rescue (activation), usual class: activators; AID 485298, 2010; 320,000 compounds, 0.23% hits; also: % of control where 0% means no effect; nearly all actives have a fitted effect of over 45% in size
#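 Yeast fusion mutant, YPEG (non-fermentable carbon), compound, 48 h at 37C non-permissive; CellTiterGlo added, 10 min RT, luminescence read. Rescued growth = division inhibition.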
# uPA generation: qHTS for Inhibitors of Cell Surface uPA Generation. cell surface uPA generation assay, qHTS. Potency, µM (series often up to 38.3 µM), for inactives: at the highest dose activity change, negative = inhibition, actives largely listed as inhibitors. 330,000 compounds, 0.31% hits. AID 540303, 2011; active = well fitted inhibition curve with a large enough effect; inconclusive = small, poorly fitted or top-dose-only effect; inactive = no such curve, though single readings can be large or run the other way; tested in mouse RAW 264.7 cells; also: % is scaled to controls: 0 for no effect and ±100 for the full control effect; nearly all actives have a fitted effect of over 55% in size
# Gal4-VP16 FLuc: VP16 counterscreen qHTS for inhibitors of ROR gamma transcriptional activity; Drosophila S2 Gal4-VP16 UAS-luciferase, luminescence, 20 h; Potency, µM (doses to about 53.6 µM), for inactives: top-dose activity, negative = inhibition, actives largely listed as inhibitors; 310,000 compounds, 3.5% hits; AID 2546, 2010;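 also: Gal4-VP16 expression switched on by copper sulfate through the metallothionein promoter; % is scaled to controls: 0 for no effect and ±100 for the full control effect; nearly all actives have a fitted effect of over 50% in size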
# BCR signal inh: qHTS Assay to Find Inhibitors of Chronic Active B-Cell Receptor Signaling; ABC-DLBCL IkBa-CBG/CBR reporter, luminescence ratio, 4 h; Potency, µM (highest dose often 46.1 µM), without a hit: at the highest dose activity change, negative = inhibition, most hits filed as inhibitors; 340,000 compounds, 0.05% hits; AID 493014, 2011; active = well fitted inhibition curve with a large enough effect in the signal ratio, with a control signal flat, not every such curve was filed as active; inconclusive = small, poorly fitted or top-dose-only effect, or effect the other way, or a change in a side signal; the % refers to the signal ratio;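 also: plate controls were basal doxycycline-induced cells for no effect and cells given 10 µM MG132 for full effect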
#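 TMD8 human ABC-DLBCL cells with doxycycline-inducible IκBα–green luciferase fusion and unfused red luciferase, in 0.5% FBS medium; compounds up to 46 uM, 4 h at 37C. Green/red luminescence ratio, filter-overlap corrected, fitted to concentration-response curves.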
# RORgamma inh: qHTS for inhibitors of ROR gamma transcriptional activity. Nuclear receptor ROR-gamma (Mus musculus), P51450. Drosophila S2 Gal4-RORgamma UAS-luciferase reporter, 20 h. Potency, µM (top dose mostly 53.6 µM), without a hit: at the top dose activity change, negative = inhibition, hits mostly inhibitors. 310,000 compounds, 5.4% hits; also: % is scaled to controls: 0 for no effect and ±100 for the full control effect; nearly all actives have a fitted effect of over 60% in size
# Target sequence (P51450 whole entry, looked up, the tested form may be a part): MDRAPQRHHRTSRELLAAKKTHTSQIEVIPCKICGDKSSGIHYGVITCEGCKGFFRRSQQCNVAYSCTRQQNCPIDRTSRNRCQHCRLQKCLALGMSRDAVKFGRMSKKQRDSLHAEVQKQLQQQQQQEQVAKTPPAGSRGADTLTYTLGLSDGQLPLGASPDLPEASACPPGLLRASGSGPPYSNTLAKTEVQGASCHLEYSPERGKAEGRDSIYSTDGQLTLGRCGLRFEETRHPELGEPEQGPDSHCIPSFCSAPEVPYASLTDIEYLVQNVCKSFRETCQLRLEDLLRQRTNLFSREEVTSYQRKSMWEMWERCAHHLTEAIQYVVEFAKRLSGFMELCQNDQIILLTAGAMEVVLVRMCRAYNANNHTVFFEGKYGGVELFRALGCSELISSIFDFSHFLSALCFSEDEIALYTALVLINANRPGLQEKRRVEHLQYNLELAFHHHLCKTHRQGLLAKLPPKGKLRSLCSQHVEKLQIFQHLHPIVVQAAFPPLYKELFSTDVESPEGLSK
#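 Luminescence from a UAS-regulated Photinus luciferase reporter in stably transfected Drosophila Schneider cells is measured; decreased signal marks ROR gamma inhibition. Fusion expression is induced by 700 uM copper sulfate for 20 hr.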
# a7 integrin act: qHTS for Activators of Integrin-Mediated Alleviation for Muscular Dystrophy; 350,000 compounds, 0.064% hits; alpha7betagal myoblasts, beta-gal FDG fluorescence, 48 h; Potency, µM (series often up to 38.3 µM), without a hit: at the top dose activation, actives largely listed as activators; AID 624291, 2012;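 also: 100% = response of the positive control SU9516; nearly all actives have a fitted effect of over 60% in size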
#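 Alpha7betagal+/- myoblasts (passage 13) were plated 16-24 hr, then exposed to compounds (1:260 dilution of DMSO stock) for 48 hours at 37C. After MPER lysis, β-galactosidase reporter activity was read as FDG fluorescence (ex 480/em 540) after 30 minutes.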
# An asterisk follows results filed as active; ? = inconclusive; · = no result given. Only some compounds are listed: those with a hit (about 5.5% of all), similar ones and a draw of the others. Unless noted, calls follow the shape of the dose curve; as a rule, active = well fitted curve in the direction sought with a large enough effect; inconclusive = small, poorly fitted or top-dose-only effect, or another doubt; inactive = no such curve, though single readings can be large; an effect the other way counts as inactive or inconclusive. Potency is read from the fitted curve at half-maximal effect.
SMILES,Mito fusion yeast,uPA generation,Gal4-VP16 FLuc,BCR signal inh,RORgamma inh,a7 integrin act
CCNc1nc(CSc2ccccc2)nc2sc(C)c(C)c12,18.8%,-1.9%,5.01µM*,?,5.62µM*,11.2%
O=C(COc1ccccc1F)N/N=C1\CCCc2ccccc21,-1.7%,-0.1%,?,?,3.98µM*,-27.5%
COc1ccc(-c2n[nH]c(=S)n2/N=C/c2cccn2C)cc1,5.0%,19.3%,-0.1%,1.7%,24.9%,6.2%
c1ccc2c(c1)NCCS2,6.5%,-11.1%,-3.5%,18.4%,14.1%,6.6%
CSc1ccc(NC(=O)Nc2ccc(C(=O)NCC(=O)O)cc2)cc1,-4.6%,6.5%,-16.2%,5.1%,2.1%,-6.5%
O=C(/C=C/c1ccc(S(=O)(=O)N2CCOCC2)cc1)NC(=S)Nc1ccc(N2CCOCC2)cc1,-1.7%,0.2%,-15.6%,-3.7%,5.62µM*,2.5%
CC(=O)N[C@@H](CCCNC(=N)N)C(=O)N[C@H](CC1CCCCC1)C(=O)N[C@@H]1CCC2SC[C@@H](C(=O)N[C@H](CCCNC(=N)N)C(=O)N[C@H](Cc3ccc(Cl)cc3)C(N)=O)N2C1=O (some centres undefined),·,·,2.5%,·,14.9%,·
Cc1c(C(=O)Nc2nc3ccccc3[nH]2)oc2ccccc12,?,-4.7%,5.01µM*,?,0.891µM*,-55.3%
COc1ccc([C@@H]2CC=C(C(=O)O)[C@H](c3cccc(Cl)c3)N2S(=O)(=O)c2ccccc2C)cc1,-4.0%,-6.8%,·,6.6%,·,-30.3%
COc1cc(NC(=O)C2CC(c3ccccc3Cl)=NO2)cc(OC)c1OC (centres undefined),3.3%,-20.3%,15.8µM*,-9.6%,?,-39.6%
COc1cc2c(cc1OC)C(C(=O)c1ccc(OC)c(OC)c1O)=NCC2,·,·,-8.8%,·,0.4%,·
C=CC[n+]1c(-c2ccccc2)csc1NC(C)(C)C,1.9%,-2.9%,-2.6%,3.4%,-13.0%,4.0%
CC(C)Oc1ccc(C(=O)NNC(=O)c2ccccc2C(=O)O)cc1,0.0%,-7.3%,25.8%,?,-3.4%,4.6%
CNc1ccc(/C=C/C(=O)c2cccc3ccccc23)cc1[N+](=O)[O-],28.9%,-8.8%,4.2%,-13.1%,29.0%,1.1%
COc1cccc(C(=O)N(Cc2ccco2)c2c(N)n(Cc3ccccc3)c(=O)[nH]c2=O)c1,-7.8%,-13.4%,·,-12.5%,·,23.9%
S=C(NCC1CCCO1)Nc1ccc(Cl)cc1 (centres undefined),-3.5%,-0.3%,?,-0.8%,10µM*,-26.0%
O=C(O)[C@H](Cc1ccccc1)NC(=O)N1CCN(c2ccc(F)cc2)CC1,-0.3%,5.8%,-2.7%,-0.3%,-7.1%,5.9%
CN1CCN(CCCNC(=O)c2ccc3c(Cl)c4c(nc3c2)CCCC4)CC1,-2.6%,11.2µM*,-9.3%,-4.0%,-0.1%,-75.1%
O=S(=O)(NCc1ccccn1)c1ccccn1,-1.9%,-1.6%,-0.9%,-9.4%,11.2µM*,0.0%
CCCCCCCCCn1c2c(c(=N)c3c1CCC3)CCCC2,-27.8%,-17.4%,?,?,3.98µM*,-57.1%
O=C(NNC(=S)NC(=O)c1sc2ccccc2c1Cl)c1ccc(Cl)cc1,-3.4%,-2.2%,12.6µM*,-14.0%,5.01µM*,27.4%
COc1ccc(S(=O)(=O)Nc2ccc(F)cc2)cc1N(C)S(=O)(=O)c1ccc(Cl)cc1,26.2%,7.7%,-10.7%,-0.8%,-1.8%,-50.7%
CCCc1cc(=O)[nH]c(-n2[nH]c3c(c2=O)CCCC3)n1,-0.9%,-1.2%,3.55µM*,?,2.24µM*,-5.4%
Cc1ccc(C2N=C(N)Nc3nc(=O)c4ccccc4n32)cc1 (centres undefined),8.9%,3.5%,-0.4%,?,37.6%,?
